High-throughput results from PubChem BioAssay.
GRIN3A LBD mod – binders of NR3A ligand-binding domain, primary screen, biophysical, differential scanning fluorimetry, uHTS; NR3A LBD differential scanning fluorimetry, Tm shift; 0% = protein alone, 100% = glycine-bound protein; hit rate 2.5% among 340,000; Tm shift relative to glycine control, % at 25 µM; Glutamate receptor ionotropic, NMDA 3A (GRIN3A) ligand-binding domain;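 active = melting temperature shift of at least 10% of the positive control shift, at one fixed dose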
MPTP inh – mitochondrial permeability transition pore inhibitors, primary screen, biochemical, isolated mouse mitochondria, absorbance; Ca2+ swelling absorbance, 30 min; inhibition, % at 10 µM; hit rate 1.4% among 360,000; AID 602449, 2012;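 active = inhibition of 50% or more, scaled per plate between neutral and stimulator controls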
Myeloid diff 2 – induction of myeloid progenitor differentiation, primary screen, cell-based, flow cytometry, MLPCN library; ER-HoxA9 myeloid progenitors, lysozyme-GFP differentiation; calls only at 10 µM; hit rate 1% among 360,000;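 active = normalized GFP-positive differentiation at or above the plate's own cutoff, the solvent-only control mean plus 3 SD; inconclusive = no clear call, values can overlap the other calls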;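 also: cells exposed to compound for four days before flow analysis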
FAS TE block – FAS thioesterase domain inhibitors, primary screen, biochemical, fluorescence intensity, uHTS; Fatty acid synthase (Homo sapiens), P49327; recombinant FAS-TE, OMFH fluorogenic substrate, fluorescence endpoint; inhibition, % at 15 µM; hit rate 0.67% among 360,000;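 active = compounds whose normalised, plate-corrected inhibition of enzyme fluorescence in the single-dose primary screen is 50% or more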
Target sequence (P49327 whole entry, looked up, the tested form may be a part): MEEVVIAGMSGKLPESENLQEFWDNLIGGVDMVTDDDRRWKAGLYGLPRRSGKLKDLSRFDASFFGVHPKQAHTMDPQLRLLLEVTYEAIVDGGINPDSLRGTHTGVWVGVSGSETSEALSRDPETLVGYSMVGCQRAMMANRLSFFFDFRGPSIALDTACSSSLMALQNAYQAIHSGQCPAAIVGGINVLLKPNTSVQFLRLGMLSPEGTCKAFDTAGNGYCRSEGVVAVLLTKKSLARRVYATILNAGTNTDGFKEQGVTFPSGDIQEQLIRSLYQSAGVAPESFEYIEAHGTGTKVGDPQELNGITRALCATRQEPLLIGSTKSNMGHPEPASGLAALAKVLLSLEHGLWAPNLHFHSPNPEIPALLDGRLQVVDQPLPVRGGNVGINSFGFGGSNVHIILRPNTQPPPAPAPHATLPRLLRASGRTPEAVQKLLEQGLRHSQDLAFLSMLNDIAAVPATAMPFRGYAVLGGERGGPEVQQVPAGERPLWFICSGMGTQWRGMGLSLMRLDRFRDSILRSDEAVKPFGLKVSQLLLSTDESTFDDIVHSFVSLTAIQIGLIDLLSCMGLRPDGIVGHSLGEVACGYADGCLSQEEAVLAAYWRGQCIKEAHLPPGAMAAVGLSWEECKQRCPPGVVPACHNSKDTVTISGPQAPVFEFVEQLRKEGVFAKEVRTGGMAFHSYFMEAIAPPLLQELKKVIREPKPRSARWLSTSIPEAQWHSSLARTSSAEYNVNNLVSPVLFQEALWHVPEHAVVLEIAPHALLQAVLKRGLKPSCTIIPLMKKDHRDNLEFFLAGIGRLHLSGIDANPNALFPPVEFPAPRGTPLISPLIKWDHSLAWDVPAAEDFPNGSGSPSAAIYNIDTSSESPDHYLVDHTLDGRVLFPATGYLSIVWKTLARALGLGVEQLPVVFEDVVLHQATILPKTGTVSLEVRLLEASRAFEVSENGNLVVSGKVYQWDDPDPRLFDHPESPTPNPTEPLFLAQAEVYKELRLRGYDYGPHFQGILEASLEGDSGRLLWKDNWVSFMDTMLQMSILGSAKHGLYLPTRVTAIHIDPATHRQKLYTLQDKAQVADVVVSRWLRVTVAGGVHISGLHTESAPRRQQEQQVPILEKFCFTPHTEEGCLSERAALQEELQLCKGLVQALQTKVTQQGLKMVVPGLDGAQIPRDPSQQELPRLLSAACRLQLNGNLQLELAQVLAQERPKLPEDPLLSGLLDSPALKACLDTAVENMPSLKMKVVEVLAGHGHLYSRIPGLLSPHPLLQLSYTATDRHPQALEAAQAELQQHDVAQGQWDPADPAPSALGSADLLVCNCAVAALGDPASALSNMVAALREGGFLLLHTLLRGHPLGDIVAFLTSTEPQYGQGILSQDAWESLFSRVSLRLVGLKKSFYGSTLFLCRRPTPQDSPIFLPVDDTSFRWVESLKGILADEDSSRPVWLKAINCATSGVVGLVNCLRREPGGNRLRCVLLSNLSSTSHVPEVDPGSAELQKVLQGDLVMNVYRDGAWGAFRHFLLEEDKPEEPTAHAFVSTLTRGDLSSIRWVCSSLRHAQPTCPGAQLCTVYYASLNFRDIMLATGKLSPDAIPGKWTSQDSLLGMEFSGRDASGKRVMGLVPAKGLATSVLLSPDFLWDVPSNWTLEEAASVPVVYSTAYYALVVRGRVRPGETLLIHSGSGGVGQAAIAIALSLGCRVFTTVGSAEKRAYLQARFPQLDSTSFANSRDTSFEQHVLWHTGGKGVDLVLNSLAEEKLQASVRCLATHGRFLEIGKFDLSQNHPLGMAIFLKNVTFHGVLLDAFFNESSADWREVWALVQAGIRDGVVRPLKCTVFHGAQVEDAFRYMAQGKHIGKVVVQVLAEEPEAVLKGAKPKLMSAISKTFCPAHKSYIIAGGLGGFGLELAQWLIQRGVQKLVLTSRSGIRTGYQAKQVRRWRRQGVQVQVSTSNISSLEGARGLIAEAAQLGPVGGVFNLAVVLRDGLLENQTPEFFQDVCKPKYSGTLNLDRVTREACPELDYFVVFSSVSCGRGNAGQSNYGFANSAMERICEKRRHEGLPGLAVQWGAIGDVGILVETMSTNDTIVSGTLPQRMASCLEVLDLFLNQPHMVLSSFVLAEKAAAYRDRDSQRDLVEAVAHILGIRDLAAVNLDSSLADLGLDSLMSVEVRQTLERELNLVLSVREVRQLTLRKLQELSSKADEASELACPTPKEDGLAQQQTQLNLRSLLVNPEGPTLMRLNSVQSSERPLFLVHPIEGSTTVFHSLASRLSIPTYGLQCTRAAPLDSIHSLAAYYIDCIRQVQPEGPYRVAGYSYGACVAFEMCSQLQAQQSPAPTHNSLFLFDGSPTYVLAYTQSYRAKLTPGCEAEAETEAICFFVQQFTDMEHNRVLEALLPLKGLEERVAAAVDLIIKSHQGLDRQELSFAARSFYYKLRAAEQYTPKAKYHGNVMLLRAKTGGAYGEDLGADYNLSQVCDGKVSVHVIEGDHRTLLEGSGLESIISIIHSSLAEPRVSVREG
rCAG binder – binders of r(CAG) RNA repeats, primary screen, biochemical, fluorescence | hit rate 1.3% among 370,000 | inhibition, % at 3 µM | r(CAG) RNA repeat, TO-PRO-1 dye displacement fluorescence;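 active = inhibition above the plate cutoff, the mean of all test compounds on that plate plus 3 SD, cut at about 35% in these data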;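 also: higher means more dye released from RNA so lower well fluorescence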
MPTP counter – fluorescence retest of MPTP screen hits in isolated mitochondria, single concentration; shares compounds with MPTP inh; membrane potential, Rhodamine 123 fluorescence; inhibition, % at 10 µM; hit rate 78% among 5,000; in the data active = inhibition above about 22%
MPTP abs DR – mitochondrial permeability transition pore inhibitors, dose response, biochemical, absorbance, uHTS hits | isolated mitochondria swelling | AID 651561, 2012 | hit rate 58% among 780 | shares compounds with MPTP inh | IC50, µM; in the data active = IC50 below about 20 µM
MPTP counter DR – fluorescent counter-screen in isolated mitochondria, dose response, counter-screen for MPTP inhibitor project, biochemical, fluorescence, uHTS hits; shares compounds with MPTP inh; IC50, µM; isolated mitochondria counterscreen, fluorescence read-out; hit rate 49% among 780; in the data active = IC50 below about 80 µM
Each line names hits and unclear results; the compound was inactive in the other large screens (follow-up assays come after a bar, where shown). Hits are enriched below; roughly 5.7% of the tested compounds scored in any of these assays.

O=C(NCCc1c[nH]c2ccccc12)OCc1cn(Cc2cccc(C(F)(F)F)c2)nn1	none (no result: GRIN3A LBD mod, MPTP inh, Myeloid diff 2, FAS TE block)
Nc1[nH]c(C(=O)c2ccc(Cl)cc2)c(-c2ccc(Br)cc2)c1C(=O)c1c[nH]c2ccc(F)cc12	none (no result: GRIN3A LBD mod, MPTP inh, Myeloid diff 2, FAS TE block)
CC(C)(C)c1ccc(OCC(=O)Nc2ccncc2)cc1	MPTP inh 105 | MPTP counter 74
O=C(Cn1cnc2ccccc21)Nc1ccc(SC(F)F)cc1	MPTP inh 93.2 | MPTP counter 86.6
CC(C)CC(=O)NC(NC(=S)Nc1sc2c(c1C#N)CCCC2)C(Cl)(Cl)Cl (stereo not drawn)	MPTP inh 90 | MPTP counter 97
Fc1ccc2nc(Nc3nc4c(F)cccc4s3)sc2c1	GRIN3A LBD mod 23.2, MPTP inh 95.9 | MPTP counter 46.4
Cc1ccc(OCc2cc(C(=O)N3CCC(Oc4cccnc4)CC3)no2)cc1C	MPTP inh 91.4 | MPTP counter 88.8
Cc1ccc2nc(NC(=O)C3CCN(S(=O)(=O)c4cc([N+](=O)[O-])ccc4Cl)CC3)sc2c1	MPTP inh 97 | MPTP counter 69
COc1cc(NC(=O)c2ccc(Cl)cc2Cl)ccc1NC(=O)c1cccs1	none
COc1ccc(C2=C/C(=C\c3cccc(OC(C)=O)c3)C(=O)O2)cc1	MPTP inh 56.7 | MPTP counter 60.4
CCCCNC(=S)Nc1ccc([N+](=O)[O-])cc1	MPTP inh 94.7 | MPTP counter 89.4
Cc1ccc(-n2nc3ccc(N)cc3n2)c(C)c1	none
N#Cc1c(NC(=S)NC(=O)c2ccccc2)sc2c1CCCC2	GRIN3A LBD mod 12, MPTP inh 86 | MPTP counter inactive | MPTP abs DR inactive | MPTP counter DR 6.7
N#CC1=C(N)NC(SCC(=O)Nc2ccc(Br)cc2)=C(C#N)C12CCCCC2	GRIN3A LBD mod 31, MPTP inh 89 | MPTP counter 89
N#C/C(=C\c1ccccc1C(=O)O)c1nc2ccccc2[nH]1	none
Cc1c(Cl)cccc1NCC(=O)Nc1ccc(Cl)cc1F	MPTP inh 57 | MPTP counter 57
COc1ccc2[nH]c3c(c2c1)CCN1C(=O)C(CC(=O)NCCN2CCOCC2)C[C@H](C(=O)N2CCOCC2)[C@@]31CCC1CCCC1 (stereo partly drawn)	none
O=C(NC1CCCCCCC1)c1cc(COc2ccc3ncccc3c2)on1	MPTP inh 101.9 | MPTP counter 98.9
COc1ccc2[nH]c3c(c2c1)CCN1C(=O)C(CC(=O)NCc2ccco2)C[C@H](C(=O)N2CCCCC2)[C@@]31C (stereo partly drawn)	none
O=C(O)c1cccc(NC(=O)c2cccc(S(=O)(=O)N3CCc4ccccc43)c2)c1	none
CCCCCCCCN1C(=O)N2Cc3ccccc3C2CS1(=O)=O (stereo not drawn)	none (no result: GRIN3A LBD mod, MPTP inh, Myeloid diff 2, FAS TE block)
O=C(CCN1CCc2ccccc2C(c2ccccc2)C1)c1ccc2c(c1)OCCO2 (stereo not drawn)	MPTP inh 82.6 | MPTP counter inactive
O=C(NNC(=S)Nc1cccc(Cl)c1)c1ccccc1OC(F)F	MPTP inh 86 | MPTP counter 90
CC(C)Cc1nnc(NC(=O)CCC(=O)N2CCCCC2)s1	none
CC(C)(C)c1ccc(C(=O)CCC(=O)NCc2ccccc2)cc1	none
O=S(=O)(NCC1CCN(Cc2ccccc2)CC1)c1ccccc1C(F)(F)F	none
CC(=O)Nc1ccc(S(=O)(=O)NCC2CCN(C(=O)C(=O)c3cc4ccccc4o3)CC2)cc1	none (no result: GRIN3A LBD mod, MPTP inh, Myeloid diff 2, FAS TE block)
O=C(Nc1nc2ncccn2c1-c1ccccc1)c1ccccc1	none (no result: GRIN3A LBD mod, MPTP inh, Myeloid diff 2, FAS TE block)
Cc1cc(CNC(=O)CC2C(=O)NCCN2Cc2ccccc2C(F)(F)F)on1 (stereo not drawn)	none
NS(=O)(=O)c1ccc(CNC(=O)/C=C/c2cccc([N+](=O)[O-])c2)cc1	none
CCc1cc2c(nc1CC)CCCN2S(=O)(=O)c1ccc(C(F)(F)F)cc1	none (no result: GRIN3A LBD mod, MPTP inh, Myeloid diff 2, FAS TE block)
